Assay results as given in the supplement of paper PMC10849652.
Targets with a hit are over-represented here; the source holds about 8,800 in all. About 0.5% of all pairs of compound and target were hits. A number with no mark means an inactive call.

Tests used:
Assay in all cases: log2 fold change, soluble protein after heating vs DMSO (PISA); higher = thermal stabilisation; K562 lysate, 10 uM; active = over 0.2 and 3.5 SD of the protein, either way, in both replicates (recomputed)
nilotinib = compound: Cc1cn(-c2cc(NC(=O)c3ccc(C)c(Nc4nccc(-c5cccnc5)n4)c3)cc(C(F)(F)F)c2)cn1 [nilotinib]
Summary of the method: (§1)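 Thermal stability, expressed as log-two fold change relative to solvent controls, is given from duplicates. Crude K562 extract in PBS pH 7.4 with 1 mM MgCl2, at 1 mg/mL protein, was treated with 10 μM compound for 30 min and heated in aliquots for 3 min across 48°C-58°C. After pooling, adjustment to 0.5% NP-40 at 4°C and centrifugation at 21,000xg for 90 min, supernatant protein was measured by TMTpro 16plex LC-MS/MS with channel sums equalised.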

[1] = compound: Cc1nc(Nc2n[nH]c3c2CN(C(=O)N[C@H](CN(C)C)c2ccccc2)C3(C)C)c2sccc2n1
Summary of the method: as §1

dasatinib = compound: Cc1nc(Nc2ncc(C(=O)Nc3c(C)cccc3Cl)s2)cc(N2CCN(CCO)CC2)n1 [dasatinib]
Summary of the method: as §1

[2] = compound: Cc1ncc(-c2ccnc(Nc3ccc(S(C)(=O)=O)cc3)n2)n1C(C)C
Summary of the method: as §1

[3] = compound: Cn1cc(-c2ccc3c(c2)CCN3C(=O)Cc2cccc(C(F)(F)F)c2)c2c(N)ncnc21
Summary of the method: as §1

tipifarnib = compound: Cn1cncc1[C@@](N)(c1ccc(Cl)cc1)c1ccc2c(c1)c(-c1cccc(Cl)c1)cc(=O)n2C [tipifarnib]
Summary of the method: as §1

[4] = compound: NC(=O)c1cnc(N[C@@H]2CCCC[C@@H]2N)nc1Nc1cccc(-n2nccn2)c1
Summary of the method: as §1

[5] = compound: NC1(c2ccc(-c3nc4ccn5c(=O)[nH]nc5c4cc3-c3ccccc3)cc2)CCC1
Summary of the method: as §1

[6] = compound: NCC(=O)Nc1ccc(-n2nc(C(F)(F)F)cc2-c2ccc3c(ccc4ccccc43)c2)cc1
Summary of the method: as §1

vorinostat = compound: O=C(CCCCCCC(=O)Nc1ccccc1)NO [vorinostat]
Summary of the method: as §1

silmitasertib = compound: O=C(O)c1ccc2c(c1)nc(Nc1cccc(Cl)c1)c1ccncc12 [silmitasertib]
Summary of the method: as §1

entospletinib = compound: c1cn2cc(-c3ccc4cn[nH]c4c3)nc(Nc3ccc(N4CCOCC4)cc3)c2n1 [entospletinib]
Summary of the method: as §1

quisinostat = compound: Cn1cc(CNCC2CCN(c3ncc(C(=O)NO)cn3)CC2)c2ccccc21 [quisinostat]
Summary of the method: as §1

[7] = compound: NC(=O)Nc1cc(-c2cccc(F)c2)sc1C(=O)N[C@H]1CCCNC1
Summary of the method: as §1

[8] = compound: O=C1NC(=O)C(c2cnc3ccccn23)=C1c1cn2c3c(cc(F)cc13)CN(C(=O)N1CCCCC1)CC2
Summary of the method: as §1

GSTM2 (UniProt P28161)
Chain of UniProt P28161 (P28161 whole entry, looked up): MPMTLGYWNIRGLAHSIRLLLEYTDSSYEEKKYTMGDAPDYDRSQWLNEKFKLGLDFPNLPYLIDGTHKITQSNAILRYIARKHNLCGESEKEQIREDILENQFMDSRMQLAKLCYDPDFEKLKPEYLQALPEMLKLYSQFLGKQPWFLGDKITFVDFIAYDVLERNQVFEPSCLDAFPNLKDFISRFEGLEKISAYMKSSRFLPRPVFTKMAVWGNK
log2 fold change (nilotinib): 0.124 | log2 fold change [1]: -0.007 | log2 fold change (dasatinib): 0.027 | log2 fold change [2]: 0.007 | log2 fold change [3]: -0.005 | log2 fold change (tipifarnib): 0.064 | log2 fold change [4]: -0.052 | log2 fold change [5]: -0.019 | log2 fold change [6]: 0.017 | log2 fold change (vorinostat): 0.323 (active) | log2 fold change (silmitasertib): 0.378 (active) | log2 fold change (entospletinib): 0.044

HTT (UniProt P42858)
log2 fold change (nilotinib): -0.106 | log2 fold change [1]: 0.003 | log2 fold change (dasatinib): 0.001 | log2 fold change [2]: 0.072 | log2 fold change [3]: 0.072 | log2 fold change (quisinostat): -0.081 | log2 fold change (tipifarnib): -0.072 | log2 fold change [7]: 0.041 | log2 fold change [5]: 0.005 | log2 fold change [6]: -0.029 | log2 fold change (vorinostat): -0.331 (active) | log2 fold change (silmitasertib): 0.04 | log2 fold change [8]: 0 | log2 fold change (entospletinib): -0.042

HNRNPUL1 (UniProt M0R247)
log2 fold change [5]: -0.063 | log2 fold change (vorinostat): 0.197 | log2 fold change (silmitasertib): -0.037

ITPR2 (UniProt Q14571)
Chain of UniProt Q14571 (Q14571 whole entry, looked up): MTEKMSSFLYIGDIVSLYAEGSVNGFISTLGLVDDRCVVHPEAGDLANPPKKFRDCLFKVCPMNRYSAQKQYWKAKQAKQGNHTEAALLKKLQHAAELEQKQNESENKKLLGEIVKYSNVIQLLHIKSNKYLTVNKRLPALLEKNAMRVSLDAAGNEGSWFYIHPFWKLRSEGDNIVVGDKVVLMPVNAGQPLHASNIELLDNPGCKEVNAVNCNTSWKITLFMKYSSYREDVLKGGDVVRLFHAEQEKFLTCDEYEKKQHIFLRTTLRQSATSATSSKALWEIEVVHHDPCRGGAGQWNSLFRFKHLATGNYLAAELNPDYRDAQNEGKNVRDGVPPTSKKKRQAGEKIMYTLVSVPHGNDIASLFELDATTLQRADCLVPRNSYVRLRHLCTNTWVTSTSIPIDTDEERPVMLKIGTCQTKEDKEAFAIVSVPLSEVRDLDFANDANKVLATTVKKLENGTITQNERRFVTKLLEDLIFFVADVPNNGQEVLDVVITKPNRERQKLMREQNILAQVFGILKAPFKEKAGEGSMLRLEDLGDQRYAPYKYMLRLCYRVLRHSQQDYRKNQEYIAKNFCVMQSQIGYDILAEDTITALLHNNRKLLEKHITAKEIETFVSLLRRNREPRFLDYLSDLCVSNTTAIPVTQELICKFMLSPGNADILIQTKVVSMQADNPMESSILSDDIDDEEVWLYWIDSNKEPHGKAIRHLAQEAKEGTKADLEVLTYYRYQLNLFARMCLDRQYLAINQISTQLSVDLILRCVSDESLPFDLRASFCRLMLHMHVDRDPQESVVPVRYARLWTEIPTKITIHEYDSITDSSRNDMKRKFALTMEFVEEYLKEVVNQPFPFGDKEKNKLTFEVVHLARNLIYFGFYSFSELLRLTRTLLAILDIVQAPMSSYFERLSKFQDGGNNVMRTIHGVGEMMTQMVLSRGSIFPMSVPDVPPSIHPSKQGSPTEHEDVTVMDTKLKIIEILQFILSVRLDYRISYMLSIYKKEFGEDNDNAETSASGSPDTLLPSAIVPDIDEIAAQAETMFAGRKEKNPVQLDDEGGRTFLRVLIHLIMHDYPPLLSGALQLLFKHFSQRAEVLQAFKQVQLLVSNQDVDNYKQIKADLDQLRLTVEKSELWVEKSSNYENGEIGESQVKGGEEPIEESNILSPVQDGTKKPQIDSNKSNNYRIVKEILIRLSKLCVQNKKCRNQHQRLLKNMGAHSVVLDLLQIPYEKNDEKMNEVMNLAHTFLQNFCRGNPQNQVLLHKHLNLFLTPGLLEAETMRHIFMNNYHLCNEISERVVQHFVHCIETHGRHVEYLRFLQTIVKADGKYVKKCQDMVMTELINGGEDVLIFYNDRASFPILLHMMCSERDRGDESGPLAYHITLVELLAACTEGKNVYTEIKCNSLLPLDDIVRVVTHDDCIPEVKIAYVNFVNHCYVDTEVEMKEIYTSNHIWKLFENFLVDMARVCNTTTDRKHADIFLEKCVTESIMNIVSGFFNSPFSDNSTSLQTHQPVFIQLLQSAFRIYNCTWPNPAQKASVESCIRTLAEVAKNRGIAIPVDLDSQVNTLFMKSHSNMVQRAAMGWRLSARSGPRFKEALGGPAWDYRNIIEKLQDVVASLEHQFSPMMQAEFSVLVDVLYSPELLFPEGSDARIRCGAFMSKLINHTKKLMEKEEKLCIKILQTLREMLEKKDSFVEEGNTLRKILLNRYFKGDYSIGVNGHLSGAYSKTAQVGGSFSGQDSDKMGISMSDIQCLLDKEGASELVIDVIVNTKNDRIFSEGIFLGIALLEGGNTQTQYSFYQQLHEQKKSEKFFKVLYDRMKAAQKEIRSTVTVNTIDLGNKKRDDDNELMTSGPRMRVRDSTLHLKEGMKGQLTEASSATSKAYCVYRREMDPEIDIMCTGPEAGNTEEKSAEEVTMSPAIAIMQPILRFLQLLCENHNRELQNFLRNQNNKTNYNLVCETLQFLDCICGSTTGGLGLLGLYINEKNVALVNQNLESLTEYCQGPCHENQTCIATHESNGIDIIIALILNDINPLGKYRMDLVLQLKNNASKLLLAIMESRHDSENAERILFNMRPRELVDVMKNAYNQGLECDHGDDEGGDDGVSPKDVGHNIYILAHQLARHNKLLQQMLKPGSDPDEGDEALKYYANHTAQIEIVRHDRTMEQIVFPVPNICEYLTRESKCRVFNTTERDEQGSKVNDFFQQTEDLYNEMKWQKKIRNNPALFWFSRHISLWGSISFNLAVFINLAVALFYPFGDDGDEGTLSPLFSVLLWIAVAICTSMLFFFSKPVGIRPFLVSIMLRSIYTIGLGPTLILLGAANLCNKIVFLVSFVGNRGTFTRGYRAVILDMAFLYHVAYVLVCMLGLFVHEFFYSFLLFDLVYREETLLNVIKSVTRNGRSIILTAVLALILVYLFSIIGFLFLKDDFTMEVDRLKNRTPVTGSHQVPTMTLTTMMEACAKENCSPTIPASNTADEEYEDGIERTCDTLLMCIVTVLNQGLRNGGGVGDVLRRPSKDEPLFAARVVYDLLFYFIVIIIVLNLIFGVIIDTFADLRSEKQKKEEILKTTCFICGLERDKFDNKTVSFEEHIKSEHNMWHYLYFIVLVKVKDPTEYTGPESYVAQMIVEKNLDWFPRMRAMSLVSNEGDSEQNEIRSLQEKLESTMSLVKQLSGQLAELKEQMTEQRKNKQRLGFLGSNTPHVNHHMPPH
log2 fold change (nilotinib): -0.008 | log2 fold change [1]: -0.081 | log2 fold change (dasatinib): 0.019 | log2 fold change [2]: 0.048 | log2 fold change [3]: -0.078 | log2 fold change (tipifarnib): 0.003 | log2 fold change [4]: 0.277 | log2 fold change [5]: -0.12 | log2 fold change (vorinostat): -0.965 (active) | log2 fold change (silmitasertib): 0.024

HMGA1 isoform 2 (UniProt P17096)
Chain of UniProt P17096 (P17096 whole entry, looked up): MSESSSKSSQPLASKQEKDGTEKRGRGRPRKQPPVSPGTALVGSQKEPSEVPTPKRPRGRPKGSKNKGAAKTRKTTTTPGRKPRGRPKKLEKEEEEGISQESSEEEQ
log2 fold change (nilotinib): 0.209 | log2 fold change [1]: 0.014 | log2 fold change (dasatinib): 0.091 | log2 fold change [2]: 0.395 | log2 fold change [3]: -0.099 | log2 fold change (quisinostat): 0.289 | log2 fold change (tipifarnib): 0.168 | log2 fold change [7]: -0.018 | log2 fold change [4]: -0.064 | log2 fold change [5]: -0.101 | log2 fold change (vorinostat): 0.205 | log2 fold change (silmitasertib): -0.047 | log2 fold change [8]: 0.128

HYDIN (UniProt Q4G0P3)
log2 fold change (dasatinib): -0.034 | log2 fold change [3]: 0.219 | log2 fold change [4]: -0.282 | log2 fold change [6]: 0.028 | log2 fold change (entospletinib): -0.005

IGF2BP2 isoform 6 (UniProt Q9Y6M1)
log2 fold change [4]: 0.079

HNRNPL, A0A3B3ITJ4
log2 fold change [4]: 0.019

IMPDH2 (UniProt H0Y4R1)
log2 fold change (nilotinib): 0.106 | log2 fold change [1]: -0.012 | log2 fold change (dasatinib): 0.004 | log2 fold change [2]: 0.014 | log2 fold change [3]: -0.066 | log2 fold change (quisinostat): -0.153 | log2 fold change (tipifarnib): -0.09 | log2 fold change [7]: 0.02 | log2 fold change [4]: -0.01 | log2 fold change [6]: -0.044 | log2 fold change [8]: 0.05 | log2 fold change (entospletinib): -0.042

HSPBAP1 (UniProt Q96EW2)
Chain of UniProt Q96EW2 (Q96EW2 whole entry, looked up): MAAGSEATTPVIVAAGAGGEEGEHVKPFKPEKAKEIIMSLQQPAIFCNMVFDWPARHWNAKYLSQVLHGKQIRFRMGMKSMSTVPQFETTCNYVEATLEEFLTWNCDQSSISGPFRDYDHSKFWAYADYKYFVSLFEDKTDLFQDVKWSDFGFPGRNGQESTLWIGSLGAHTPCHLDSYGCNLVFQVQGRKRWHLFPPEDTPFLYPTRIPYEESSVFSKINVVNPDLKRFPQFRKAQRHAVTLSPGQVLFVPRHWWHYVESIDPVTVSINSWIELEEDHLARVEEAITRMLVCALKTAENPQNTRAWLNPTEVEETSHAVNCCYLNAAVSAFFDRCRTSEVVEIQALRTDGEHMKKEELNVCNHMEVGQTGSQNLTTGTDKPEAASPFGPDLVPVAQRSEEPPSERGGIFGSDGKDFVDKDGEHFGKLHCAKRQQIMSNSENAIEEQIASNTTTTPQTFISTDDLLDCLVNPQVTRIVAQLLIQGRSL
log2 fold change (nilotinib): 0.1 | log2 fold change [1]: 0.039 | log2 fold change (dasatinib): 0.011 | log2 fold change [2]: 0.14 | log2 fold change [3]: 0.213 | log2 fold change (quisinostat): -0.07 | log2 fold change (tipifarnib): 0.056 | log2 fold change [7]: 0.024 | log2 fold change [4]: -0.056 | log2 fold change [5]: 0.032 | log2 fold change (vorinostat): -0.07 | log2 fold change (silmitasertib): 0.044 | log2 fold change [8]: -0.014 | log2 fold change (entospletinib): -0.125

HSPA8 (UniProt E9PN89)
log2 fold change (nilotinib): 0.013 | log2 fold change [1]: -0.008 | log2 fold change (dasatinib): -0.209 | log2 fold change [2]: -0.055 | log2 fold change [3]: -0.032 | log2 fold change (quisinostat): -0.415 | log2 fold change (tipifarnib): 0.006 | log2 fold change [7]: 0 | log2 fold change [4]: 0.084 | log2 fold change [5]: -0.089 | log2 fold change (vorinostat): -0.01 | log2 fold change (silmitasertib): 0.016 | log2 fold change [8]: -0.017 | log2 fold change (entospletinib): -0.024

GPLD1 (UniProt P80108)
Chain of UniProt P80108 (P80108 whole entry, looked up): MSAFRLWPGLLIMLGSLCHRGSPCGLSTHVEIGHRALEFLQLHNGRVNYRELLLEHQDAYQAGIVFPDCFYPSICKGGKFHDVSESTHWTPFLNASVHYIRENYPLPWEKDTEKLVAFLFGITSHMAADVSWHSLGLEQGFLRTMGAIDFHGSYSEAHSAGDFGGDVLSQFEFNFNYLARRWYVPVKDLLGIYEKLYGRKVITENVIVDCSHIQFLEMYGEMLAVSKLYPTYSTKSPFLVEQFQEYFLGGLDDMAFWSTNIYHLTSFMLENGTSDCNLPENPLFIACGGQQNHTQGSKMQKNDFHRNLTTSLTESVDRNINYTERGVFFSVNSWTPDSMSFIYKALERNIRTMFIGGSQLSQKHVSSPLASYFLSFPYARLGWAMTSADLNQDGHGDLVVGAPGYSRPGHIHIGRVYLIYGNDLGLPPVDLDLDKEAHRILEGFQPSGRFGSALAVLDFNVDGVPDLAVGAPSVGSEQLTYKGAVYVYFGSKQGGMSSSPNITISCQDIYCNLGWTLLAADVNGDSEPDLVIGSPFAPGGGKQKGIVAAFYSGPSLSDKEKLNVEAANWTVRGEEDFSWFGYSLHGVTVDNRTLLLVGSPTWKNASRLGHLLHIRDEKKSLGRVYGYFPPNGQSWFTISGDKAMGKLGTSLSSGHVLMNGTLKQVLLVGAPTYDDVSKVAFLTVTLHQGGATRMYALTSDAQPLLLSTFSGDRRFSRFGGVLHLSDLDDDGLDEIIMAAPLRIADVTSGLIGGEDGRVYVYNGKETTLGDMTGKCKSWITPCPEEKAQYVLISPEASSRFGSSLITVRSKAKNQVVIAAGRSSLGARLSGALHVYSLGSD
log2 fold change (dasatinib): -0.255 | log2 fold change [3]: 0 | log2 fold change (quisinostat): 0.108 | log2 fold change [7]: 0.153 | log2 fold change [8]: 0.366

KIAA0930 isoform 2 (UniProt Q6ICG6)
log2 fold change (nilotinib): -0.041 | log2 fold change [1]: 0.05 | log2 fold change (dasatinib): 0.202 | log2 fold change [2]: -0.109 | log2 fold change [3]: -0.021 | log2 fold change (quisinostat): 0.03 | log2 fold change (tipifarnib): -0.037 | log2 fold change [7]: -0.026 | log2 fold change [4]: -0.047 | log2 fold change [6]: 0.046 | log2 fold change [8]: -0.057 | log2 fold change (entospletinib): 0.062

KDM5B isoform 2 (UniProt Q9UGL1)
log2 fold change (dasatinib): 0.021 | log2 fold change [3]: -0.049 | log2 fold change (quisinostat): -0.117 | log2 fold change [7]: -0.085 | log2 fold change [4]: 0.034 | log2 fold change [5]: -0.049 | log2 fold change [6]: 0.11 | log2 fold change (vorinostat): 0.085 | log2 fold change (silmitasertib): -0.018 | log2 fold change [8]: 0.116 | log2 fold change (entospletinib): -0.037

HDAC3 (UniProt E7ESJ6)
log2 fold change [4]: 0.058

ITPRIP (UniProt Q8IWB1)
Chain of UniProt Q8IWB1 (Q8IWB1 whole entry, looked up): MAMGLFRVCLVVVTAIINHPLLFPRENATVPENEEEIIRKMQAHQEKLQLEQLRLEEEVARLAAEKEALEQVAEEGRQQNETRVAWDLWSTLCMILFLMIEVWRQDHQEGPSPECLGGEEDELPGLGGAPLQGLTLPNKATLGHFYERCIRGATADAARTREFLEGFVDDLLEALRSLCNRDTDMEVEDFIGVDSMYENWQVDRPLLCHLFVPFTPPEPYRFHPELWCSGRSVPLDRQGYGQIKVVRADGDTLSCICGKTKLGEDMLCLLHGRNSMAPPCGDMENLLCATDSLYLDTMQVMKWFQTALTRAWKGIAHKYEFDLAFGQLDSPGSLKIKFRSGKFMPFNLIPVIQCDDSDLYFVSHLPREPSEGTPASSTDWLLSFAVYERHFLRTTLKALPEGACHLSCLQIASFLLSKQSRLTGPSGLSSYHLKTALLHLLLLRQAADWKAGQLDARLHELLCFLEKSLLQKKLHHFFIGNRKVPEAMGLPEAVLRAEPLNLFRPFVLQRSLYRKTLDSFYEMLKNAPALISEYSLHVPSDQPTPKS
log2 fold change (dasatinib): -0.017 | log2 fold change [3]: 0.005 | log2 fold change [5]: 0.06 | log2 fold change (vorinostat): -0.33 | log2 fold change (silmitasertib): 0.095

ISL2 (UniProt Q96A47)
log2 fold change (dasatinib): 0.015 | log2 fold change [3]: 0.053 | log2 fold change (quisinostat): 0.055 | log2 fold change [7]: -0.092 | log2 fold change [5]: 0.014 | log2 fold change (vorinostat): -0.026 | log2 fold change (silmitasertib): 0.04 | log2 fold change [8]: 0.179

GYPA (UniProt P02724)
Chain of UniProt P02724 (P02724 whole entry, looked up): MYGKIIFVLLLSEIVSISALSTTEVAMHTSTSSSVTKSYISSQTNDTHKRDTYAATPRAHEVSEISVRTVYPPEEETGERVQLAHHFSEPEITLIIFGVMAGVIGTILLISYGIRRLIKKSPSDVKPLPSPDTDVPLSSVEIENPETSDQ
log2 fold change (dasatinib): 0.097 | log2 fold change [3]: 0.045 | log2 fold change (quisinostat): -0.062 | log2 fold change [7]: 0.026 | log2 fold change [4]: -0.047 | log2 fold change [5]: -0.024 | log2 fold change [6]: -0.028 | log2 fold change (vorinostat): 0.152 | log2 fold change (silmitasertib): -0.097 | log2 fold change [8]: -0.04 | log2 fold change (entospletinib): 0.019
